Reference: PubChem BioAssay (Tox21)
“And” between values parts separate entries of the source, which are not always exact repeats. Identical values can stand only once. Records with an inconclusive call do not appear. Some structures have more than one record in an assay (separate samples or runs), and their calls can disagree. The source made the active and inactive calls. Calls come from the whole dose curve. Non-standard residues stand in square brackets, D forms with d. Residues, ends and D or L forms follow the SMILES beside them. pGlu = O=C1CC[C@@H](C(=O)O)N1

What was measured:
[1] = target: Acetylcholinesterase (Homo sapiens) (UniProt P22303); assay: Acetylcholinesterase (AChE) small molecule antagonists: colormetric cell-based qHTS assay (AID 1347395); conditions: SH-SY5Y cells AChE activity, colorimetric (Ellman); series mostly up to 115 µM; note: nearly all actives have a fitted effect of over 30% in size; note: potency is the fitted concentration of half-maximal effect
In short: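 In this cell-based qHTS, attached SH-SY5Y cells were treated with test chemicals for 30 min, after which acetylthiocholine hydrolysis was followed by DTNB colour development over 90 min at 37 C.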

[2] = target: Acetylcholinesterase (Homo sapiens) (UniProt P22303); assay: Acetylcholinesterase (AChE) small molecule antagonists: enzyme-based qHTS assay (AID 1347397); conditions: Potency: AChE enzyme activity inhibition; outcome: AChE enzyme activity inhibition; series mostly up to 115 µM; note: nearly all actives have a fitted effect of over 55% in size; note: potency is the fitted concentration of half-maximal effect
In short: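 Recombinant human AChE (50 mU/mL) preincubated with compound 30 min at room temperature; acetylthiocholine plus DTNB then added, and thiocholine formation read colorimetrically after 10 min at room temperature. DMSO served as vehicle control.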

[3] = target: Acetylcholinesterase (Homo sapiens) (UniProt P22303); assay: Acetylcholinesterase (AChE) small molecule antagonists: fluorescence cell-based qHTS assay (AID 1347398); conditions: SH-SY5Y cells; Potency: AChE activity; outcome: AChE activity; series mostly up to 115 µM; note: nearly all actives have a fitted effect of over 50% in size; note: potency is the fitted concentration of half-maximal effect
In short: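 SH-SY5Y cells (2000/well), attached overnight, incubated with compound 30 min at 37 C. Acetylthiocholine plus Thiolite Green then added for 40 min at room temperature. Thiocholine fluorescence (Ex/Em 490/520 nm) reports cellular AChE activity.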

[4] = target: Acetylcholinesterase (Homo sapiens) (UniProt P22303); assay: Acetylcholinesterase (AChE) small molecule antagonists: enzyme-based qHTS assay with human liver microsomes (AID 1347399); conditions: Potency: qHTS inhibition; outcome: qHTS inhibition; series mostly up to 115 µM; note: nearly all actives have a fitted effect of over 60% in size
In short: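 Recombinant human AChE (50 mU/mL in the enzyme mix) and human liver microsomes (0.25 mg/mL final) were preincubated with compound and NADPH (0.25 mg/mL final) for 30 min at 37 C. Acetylthiocholine/DTNB was then added; thiocholine was read colorimetrically after 10 min at room temperature.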
% is set by controls: 0 for no effect and ±100 for the full control effect.

Acetylcholinesterase (Homo sapiens), sequence (P22303 whole entry, looked up): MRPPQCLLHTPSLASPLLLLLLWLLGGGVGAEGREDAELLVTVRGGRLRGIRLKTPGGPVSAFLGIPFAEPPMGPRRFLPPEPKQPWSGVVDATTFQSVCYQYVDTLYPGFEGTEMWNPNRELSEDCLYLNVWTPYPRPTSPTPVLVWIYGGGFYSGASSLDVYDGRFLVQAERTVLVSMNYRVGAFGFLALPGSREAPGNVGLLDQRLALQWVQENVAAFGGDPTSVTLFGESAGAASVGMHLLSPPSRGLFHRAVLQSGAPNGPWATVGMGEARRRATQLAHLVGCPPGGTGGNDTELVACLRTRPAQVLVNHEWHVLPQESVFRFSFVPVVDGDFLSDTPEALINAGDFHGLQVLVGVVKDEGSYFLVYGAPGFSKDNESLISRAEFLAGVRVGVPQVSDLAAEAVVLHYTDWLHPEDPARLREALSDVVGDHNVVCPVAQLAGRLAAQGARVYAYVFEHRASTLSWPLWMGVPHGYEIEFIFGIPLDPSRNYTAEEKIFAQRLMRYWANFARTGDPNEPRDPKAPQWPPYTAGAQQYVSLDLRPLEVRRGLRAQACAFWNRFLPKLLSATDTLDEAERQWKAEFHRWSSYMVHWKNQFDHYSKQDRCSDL

COC(=O)c1c(C)cc(O)c(C)c1O
inactive: Potency [1] | Potency [2] | Potency [3] | Potency [4]

CCCCCC1=CCCC1=O
22.9 µM (active) and inactive: Potency [3]
inactive: Potency [1] | Potency [2] | Potency [4]

OC[C@@H](O)[C@@H](O[C@@H]1O[C@H](CO)[C@H](O)[C@H](O)[C@H]1O)[C@H](O)[C@@H](O)CO
inactive: Potency [1] | Potency [2] | Potency [3] | Potency [4]

O=C(O)C(Cc1cc(I)c(O)c(I)c1)c1ccccc1 (stereo not given)
inactive: Potency [1] | Potency [2] | Potency [3] | Potency [4]

O=C(CS)Nc1ccccc1
inactive: Potency [1] | Potency [2] | Potency [3] | Potency [4]

O=C=NCC1CCCC(CN=C=O)C1 (stereo not given)
inactive: Potency [1] | Potency [2] | Potency [3] | Potency [4]

Cc1c(N(C)C)c(=O)n(-c2ccccc2)n1C
inactive: Potency [1] | Potency [2] | Potency [3] | Potency [4]

COP(=O)(OC)OC(c1ccc(Cl)cc1)P(=O)(OC)OC (stereo not given)
inactive: Potency [1] | Potency [2] | Potency [3] | Potency [4]

CCOC(=O)CCC(=O)OCC
inactive: Potency [1] | Potency [2] | Potency [3] | Potency [4]

O=C(O)[C@@H](O)[C@H](O)[C@H](O)[C@@H](O)C(=O)O
inactive: Potency [1] | Potency [2] | Potency [3] | Potency [4]

CC(C)(CO)CO
inactive: Potency [1] | Potency [2] | Potency [3] | Potency [4]

CN(C)c1cccc(O)c1
inactive: Potency [1] | Potency [2] | Potency [3] | Potency [4]

CCCCCCCCCCC(CO)CCCCCCCC (stereo not given)
inactive: Potency [1] | Potency [2] | Potency [3] | Potency [4]

Cc1ccc(S(=O)(=O)O)c(C)c1
inactive: Potency [1] | Potency [2] | Potency [3] | Potency [4]

CN(C)c1ccncc1
inactive: Potency [1] | Potency [2] | Potency [3] | Potency [4]

Cc1cc(O)c(C(C)C)cc1Cl
inactive: Potency [1] | Potency [2] | Potency [3] | Potency [4]

C=C1CC/C=C(\C)CC[C@@H]2[C@@H]1CC2(C)C
inactive: Potency [1] | Potency [2] | Potency [3] | Potency [4]

C[Si](NC1CCCCC1)(NC1CCCCC1)NC1CCCCC1
inactive: Potency [1] | Potency [2] | Potency [3] | Potency [4]

Cc1ccc(S(=O)(=O)Oc2ccc(N=Nc3ccc(-c4ccc(N=Nc5c(O)ccc6cc(S(=O)(=O)O)cc(S(=O)(=O)O)c56)c(C)c4)cc3C)cc2)cc1
inactive: Potency [1] | Potency [3] | Potency [4]
active: Potency [2] 8.97 µM and 4.12 µM

CCNC(=O)[C@@H]1CCCN1C(=O)[C@H](CCCN=C(N)N)NC(=O)[C@H](CC(C)C)NC(=O)CNC(=O)[C@H](Cc1ccc(O)cc1)NC(=O)[C@H](CO)NC(=O)[C@H](Cc1c[nH]c2ccccc12)NC(=O)[C@H](Cc1cnc[nH]1)NC(=O)[C@@H]1CCC(=O)N1 ([pGlu]HWSYGLRP-NHEt)
inactive: Potency [1] | Potency [2] | Potency [3] | Potency [4]

Cc1c(N(C)CS(=O)(=O)O)c(=O)n(-c2ccccc2)n1C
inactive: Potency [1] | Potency [2] | Potency [3] | Potency [4]

NS(=O)(=O)c1ccc(N2CCCCS2(=O)=O)cc1
inactive: Potency [1] | Potency [2] | Potency [3] | Potency [4]

CC(=O)C(C)C
inactive: Potency [1] | Potency [2] | Potency [3] | Potency [4]

ClCCl
inactive: Potency [1] | Potency [2] | Potency [3] | Potency [4]

CC/C=C\CC1=C(C)CCC1=O
inactive: Potency [1] | Potency [2] | Potency [3] | Potency [4]

COc1ccc(C#N)cc1
inactive: Potency [1] | Potency [2] | Potency [3] | Potency [4]

NC(Cc1c[nH]c2ccccc12)C(=O)O (stereo not given)
inactive: Potency [1] | Potency [2] | Potency [3] | Potency [4]

O=[N+]([O-])C(CO)(CO)CO
inactive: Potency [1] | Potency [2] | Potency [3] | Potency [4]

Nc1ccc(C(=O)Nc2ccccc2N)cc1
inactive: Potency [1] | Potency [2] | Potency [3] | Potency [4]

C=CC(=O)OCCOC1C2CCC1C1CC=CC12 (stereo not given)
inactive: activity, negative = inhibition [1] 0.351% [at 23.6 µM] | activity change, negative = inhibition [2] 0.411% [at 23.6 µM] | activity change, negative = inhibition [3] -2.44% [at 23.8 µM] | activity change, negative = inhibition [4] 0.164% [at 23.6 µM]

CC(C)(C)C(=O)CC(=O)C(C)(C)C
inactive: Potency [1] | Potency [2] | Potency [3] | Potency [4]

C=C[Si](OC)(OC)OC
inactive: Potency [1] | Potency [2] | Potency [3] | Potency [4]

CC(=O)[C@H]1CC[C@H]2[C@@H]3CC=C4C[C@@H](O)CC[C@]4(C)[C@H]3CC[C@]12C
inactive: Potency [1] | Potency [2] | Potency [3] | Potency [4]

Cc1cccc(C)c1NC(=O)CC12CCCN1CCC2
inactive: Potency [1] | Potency [2] | Potency [3] | Potency [4]

[O-][n+]1ccccc1SSc1cccc[n+]1[O-]
inactive: activity, negative = inhibition [1] -9.35% [at 23.6 µM] | activity change, negative = inhibition [2] -9.5% [at 23.6 µM] | activity change, negative = inhibition [4] -15.2% [at 23.6 µM]
active: Potency [3] 12 µM

CCCOC(=O)c1ccccc1
inactive: Potency [1] | Potency [2] | Potency [3] | Potency [4]

COc1nc(C)nc(N)n1
inactive: Potency [1] | Potency [2] | Potency [3] | Potency [4]

Oc1ccc(CCNCCCCCCNCCc2ccccc2)cc1O
inactive: Potency [4]
active: Potency [1] 7.76 µM | Potency [2] 27.5 µM | Potency [3] 13.8 µM

C=CC(O)CCCCC (stereo not given)
inactive: Potency [1] | Potency [2] | Potency [3] | Potency [4]

CC(C)OC(=O)CCCCC(=O)OC(C)C
inactive: Potency [1] | Potency [2] | Potency [3] | Potency [4]

O=C(O)CCCCCC(=O)O
inactive: Potency [1] | Potency [2] | Potency [3] | Potency [4]

COc1ccc(Cc2cnc(N)nc2N)cc1OC
inactive: Potency [1] | Potency [2] | Potency [3] | Potency [4]

OCc1cccc(Oc2ccccc2)c1
inactive: Potency [1] | Potency [2] | Potency [3] | Potency [4]

CCN(CC)CCN
inactive: Potency [1] | Potency [2] | Potency [3] | Potency [4]

Cc1onc(-c2ccccc2)c1C(=O)Cl
inactive: Potency [1] | Potency [2] | Potency [3] | Potency [4]
